Assay results as given in PubChem BioAssay (Tox21).
Records with an inconclusive call do not appear. The source made the active and inactive calls. Unless noted, the call rests on the fitted dose curve; in most records, active means well fitted curve in the direction sought with a large enough effect in the repeat runs; inconclusive means weak or mixed curves; inactive means no such curve, though single readings can be large; an effect the other way counts as inactive or inconclusive.

Columns and labels:
[1] = qHTS assay for small molecules that induce genotoxicity in human embryonic kidney cells expressing luciferase-tagged ATAD5 (AID 651632); further: nearly all actives have a fitted effect of over 15% in size; further: potency means the concentration at half of the fitted maximal effect
Procedure, shortened: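 Cells were seeded at 2,000 per well, dosed with compound, and incubated 16 hr at 37C in 5% CO2. Luciferase activity was then quantified after a 30 min room-temperature incubation with Amplite.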

[2] = qHTS assay for small molecule agonists of the p53 signaling pathway - cell viability (AID 651633; calls by dose curve; further: nearly all actives have a fitted effect of over 30% in size; further: potency means the concentration at half of the fitted maximal effect)
Procedure, shortened: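 Viability counter-read: CellTiter-Glo luminescence (30 min, room temperature) in the same p53RE-bla plates. These plates had been exposed to compounds for 16 h at 37 C.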

[3] = qHTS assay for small molecules that induce genotoxicity in human embryonic kidney cells expressing luciferase-tagged ATAD5 - cell viability (AID 651634; calls by dose curve; further: nearly all actives have a fitted effect of over 25% in size; further: potency means the concentration at half of the fitted maximal effect)
Procedure, shortened: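 Cells (HEK293T, luciferase-tagged ATAD5) are seeded at 2,000 per well, dosed with compound or DMSO vehicle, and incubated 15.5 hr at 37C and 5% CO2. CellTiter-Fluor is added for 30 min before fluorescence is measured.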

[4] = qHTS assay for small molecule disruptors of the mitochondrial membrane potential - cell viability (AID 720634; calls by dose curve; further: nearly all actives have a fitted effect of over 20% in size; further: potency means the concentration at half of the fitted maximal effect)
Procedure, shortened: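 Cytotoxicity was measured by ATP quantitation in HepG2 wells that had first been treated with compound for 1 hr and stained with m-MPI dye; CellTiter-Glo incubation was 30 min at room temperature.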

[5] = qHTS assay to test for compound auto fluorescence at 590 nm (red) in HepG2 cells (AID 720674); further: on the % scale 0 is the no-effect control and ±100 the full control effect
Procedure, shortened: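 1 hr compound incubation on HepG2 cells, 37 C, 5% CO2; plate read ex 540 nm / em 590 nm; intensities reported as Rose Bengal sodium equivalents.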

[6] = qHTS assay to test for compound auto fluorescence at 535 nm (green) in HepG2 cells (AID 720675); further: potency means the concentration at half of the fitted maximal effect
[7] = qHTS assay to test for compound auto fluorescence at 460 nm (blue) in HEK293 cells (AID 720678); further: on the % scale 0 is the no-effect control and ±100 the full control effect
Procedure, shortened: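 HEK293 cells (2,000 per well, medium with 10% dialyzed FBS) attached for 4-5 hr at 37C, then received compound and stood overnight at 37C, 5% CO2. Blue fluorescence was read at Ex/Em 405/460 nm and expressed relative to triamterene.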

[8] = qHTS assay to test for compound auto fluorescence at 590 nm (red) in HEK293 cells (AID 720679); further: on the % scale 0 is the no-effect control and ±100 the full control effect
Procedure, shortened: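 HEK293 cells (2,000/well, medium with 10% dialyzed FBS) attached for 4-5 hr at 37C, received 23 nL compound and were incubated overnight at 37C, 5% CO2. Red fluorescence was then read at 540/590nm Ex/Em, referenced to Rose Bengal sodium.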

[9] = qHTS assay to test for compound auto fluorescence at 535 nm (green) in HEK293 cells (AID 720680); further: on the % scale 0 is the no-effect control and ±100 the full control effect
[10] = qHTS assay to test for compound auto fluorescence at 535 nm (green) in HEK293 cell free culture (AID 720682); further: potency means the concentration at half of the fitted maximal effect
Procedure, shortened: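 Cell-free medium (DMEM, 10% FBS) receives compound or DMSO by pintool. Plate read directly at Ex 485/Em 535 nm. Signal converted to fluorescein equivalency.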

[11] = qHTS assay to test for compound auto fluorescence at 590 nm (red) in HEK293 cell free culture (AID 720683); further: on the % scale 0 is the no-effect control and ±100 the full control effect
Procedure, shortened: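 Red-channel autofluorescence of compounds in culture medium (DMEM, 10% FBS), no cells, measured at 540/590 nm. Rose Bengal sodium is the reference fluorophore for equivalence.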

[12] = qHTS assay to test for compound auto fluorescence at 590 nm (red) in HepG2 cell free culture (AID 720684); further: on the % scale 0 is the no-effect control and ±100 the full control effect
Procedure, shortened: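 No cells present: MEM + 10% FBS only. Compound pinned in, red label read (540/590 nm). Activity = fluorescence equivalent to Rose Bengal sodium.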

[13] = qHTS assay to test for compound auto fluorescence at 460 nm (blue) in HepG2 cell free culture (AID 720685); further: on the % scale 0 is the no-effect control and ±100 the full control effect
Procedure, shortened: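 Cell-free plates of MEM plus 10% FBS received 23 nL compound or DMSO vehicle; blue-channel (405/460 nm) intensity scored against triamterene as reference fluorophore.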

[14] = qHTS assay to test for compound auto fluorescence at 460 nm (blue) in HepG2 cells (AID 720687); further: on the % scale 0 is the no-effect control and ±100 the full control effect
Procedure, shortened: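 Blue-channel autofluorescence (Ex/Em 405/460 nm, triamterene-equivalent) was measured after 1 hr compound exposure at 37 C, 5% CO2. Cells were HepG2, plated overnight at 37 C in MEM plus 10% FBS.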

[15] = biological target: Glucocorticoid receptor (Homo sapiens) (UniProt P04150); experiment: qHTS assay to identify small molecule agonists of the glucocorticoid receptor (GR) signaling pathway (AID 720691; active means well fitted activation curve with a large enough effect in the signal ratio in the repeat runs, not every such curve was filed as active; the % refers to the signal ratio; further: on the % scale 0 is the no-effect control and ±100 the full control effect)
Chain of Glucocorticoid receptor (Homo sapiens) (P04150 whole entry, looked up): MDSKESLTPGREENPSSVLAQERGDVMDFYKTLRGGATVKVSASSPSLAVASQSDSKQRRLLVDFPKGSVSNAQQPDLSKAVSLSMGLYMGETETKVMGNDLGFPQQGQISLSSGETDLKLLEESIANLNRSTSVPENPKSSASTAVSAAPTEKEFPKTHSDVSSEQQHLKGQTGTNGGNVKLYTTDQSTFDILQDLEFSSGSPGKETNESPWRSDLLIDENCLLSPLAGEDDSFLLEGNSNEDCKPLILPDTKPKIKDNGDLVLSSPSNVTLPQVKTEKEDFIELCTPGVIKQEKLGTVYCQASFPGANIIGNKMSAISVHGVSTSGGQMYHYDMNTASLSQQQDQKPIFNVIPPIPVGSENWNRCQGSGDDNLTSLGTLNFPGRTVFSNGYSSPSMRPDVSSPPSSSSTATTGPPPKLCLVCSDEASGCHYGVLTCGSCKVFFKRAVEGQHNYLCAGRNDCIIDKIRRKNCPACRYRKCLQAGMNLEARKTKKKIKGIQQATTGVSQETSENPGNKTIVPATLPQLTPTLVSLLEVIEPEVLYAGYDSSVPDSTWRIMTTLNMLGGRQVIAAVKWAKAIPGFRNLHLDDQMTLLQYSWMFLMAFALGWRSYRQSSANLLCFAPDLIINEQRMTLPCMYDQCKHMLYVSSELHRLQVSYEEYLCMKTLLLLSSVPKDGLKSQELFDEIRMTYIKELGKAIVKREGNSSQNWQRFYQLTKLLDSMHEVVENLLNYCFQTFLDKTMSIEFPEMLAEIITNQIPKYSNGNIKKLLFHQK
Procedure, shortened: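 Steps: seed GR-bla HeLa cells, incubate 4 h at 37 C/5% CO2; pin-transfer DMSO-dissolved compounds; incubate 18 h at 37 C; add LiveBLAzer B/G FRET substrate; after 2 h at room temperature, measure fluorescence.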

[16] = biological target: Glucocorticoid receptor (Homo sapiens) (UniProt P04150); experiment: qHTS assay to identify small molecule antagonists of the glucocorticoid receptor (GR) signaling pathway (AID 720692; active means well fitted inhibition curve with a large enough effect in the signal ratio in the repeat runs, not every such curve was filed as active; the % refers to the signal ratio; further: potency means the concentration at half of the fitted maximal effect)
Procedure, shortened: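 Antagonism was scored as loss of dexamethasone-driven (5 nM final) reporter signal in HeLa cells bearing a glucocorticoid response element–beta-lactamase construct, after 18 h compound exposure at 37 C and 2 h FRET substrate loading.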

[17] = qHTS assay to test for compound auto fluorescence at 460 nm (blue) in HEK293 cell free culture (AID 720681); further: on the % scale 0 is the no-effect control and ±100 the full control effect
Procedure, shortened: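 Blue fluorescence (Ex 405/Em 460 nm, triamterene-equivalent) was read immediately after pin transfer of compound or DMSO into medium (DMEM, 10% FBS) without cells.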

[18] = qHTS assay to test for compound auto fluorescence at 535 nm (green) in HepG2 cell free culture (AID 720686); further: on the % scale 0 is the no-effect control and ±100 the full control effect
[19] = qHTS assay for small molecule disruptors of the mitochondrial membrane potential (AID 720635); further: potency means the concentration at half of the fitted maximal effect
Procedure, shortened: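 Mitochondrial membrane potential tracked with Mito-MPS dye, red aggregates (ex 540/em 590 nm) against green monomers (ex 490/em 535 nm). Compound treatment 1 hr at 37C, dye 30 min in HepG2.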
Tags describe the fitted curve by direction and shape or compound fluorescence and quenching.

CC(N=C(NC#N)Nc1ccncc1)C(C)(C)C (configuration not stated)
inactive: Potency [1] | Potency [2] | Potency [3] | Potency [4] | Potency [5] | Potency [6] | Potency [7] | Potency [8] | Potency [9] | Potency [10] | Potency [11] | Potency [12] | Potency [13] | Potency [14] | Potency [15] | Potency [16]

C=C(C)C(=O)OCCCCCCCCCC
inactive: Potency [1] | Potency [2] | Potency [3] | Potency [4] | Potency [5] | Potency [6] | Potency [7] | Potency [8] | Potency [9] | Potency [17] | Potency [10] | Potency [11] | Potency [12] | Potency [13] | Potency [14] | Potency [15]

Nc1ccc(Oc2ccc(Cl)cc2)cc1
active: Potency [16] 24 µM
inactive: Potency [1] | Potency [2] | Potency [3] | Potency [4] | Potency [5] | Potency [6] | Potency [7] | Potency [8] | Potency [17] | Potency [10] | Potency [11] | Potency [12] | Potency [13] | Potency [18] | Potency [14]

COC1=C(OC)C(=O)C(CCCCCCCCCCO)=C(C)C1=O
active: Potency [2] 29.8 µM
inactive: Potency [1] | Potency [3] | Potency [4] | Potency [5] | Potency [6] | Potency [7] | Potency [8] | Potency [9] | Potency [17] | Potency [10] | Potency [11] | Potency [13] | Potency [18] | Potency [15]

CCCCCCCCCCC[C@@H](C[C@@H]1OC(=O)[C@H]1CCCCCC)OC(=O)[C@H](CC(C)C)NC=O
inactive: Potency [1] | Potency [2] | Potency [3] | Potency [4] | Potency [5] | Potency [6] | Potency [7] | Potency [8] | Potency [17] | Potency [10] | Potency [11] | Potency [12] | Potency [13] | Potency [18] | Potency [14] | Potency [15]

O=C(Nc1ccc2c(O)c(N=Nc3ccc(N=Nc4ccc(S(=O)(=O)O)cc4)cc3)c(S(=O)(=O)O)cc2c1)c1ccccc1
active: Potency [3] 48.6 µM
inactive: Potency [1] | Potency [2] | Potency [4] | Potency [6] | Potency [7] | Potency [8] | Potency [9] | Potency [17] | Potency [10] | Potency [11] | Potency [12] | Potency [18] | Potency [14]

Cc1cc(C(C)(C)C)c(O)c(C)c1Cn1c(=O)n(Cc2c(C)cc(C(C)(C)C)c(O)c2C)c(=O)n(Cc2c(C)cc(C(C)(C)C)c(O)c2C)c1=O
inactive: Potency [1] | Potency [2] | Potency [3] | Potency [4] | Potency [5] | Potency [6] | Potency [7] | Potency [8] | Potency [9] | Potency [17] | Potency [10] | Potency [11] | Potency [13] | Potency [18] | Potency [14] | Potency [15]

Nc1nc(N)nc(-c2cc(Cl)ccc2Cl)n1
inactive: Potency [1] | Potency [2] | Potency [3] | Potency [4] | Potency [7] | Potency [8] | Potency [17] | Potency [10] | Potency [11] | Potency [12] | Potency [18] | Potency [14] | Potency [15] | Potency [16]

CCO[C@@H]1O[C@H](C(COCc2ccccc2)OCc2ccccc2)[C@H](OCc2ccccc2)[C@H]1O (some centres not stated)
inactive: Potency [1] | Potency [2] | Potency [3] | fluorescence, relative to Rose Bengal [5] -0.664% [at 18.6 µM] | fluorescence, % of triamterene [7] -0.0314% [at 18.6 µM] | fluorescence, % of fluorescent control [8] 0.894% [at 18.6 µM] | fluorescence, % of fluorescein [9] -0.012% [at 18.6 µM] | fluorescence, % of fluorescent control [17] 0.118% [at 18.6 µM] | activity change [10] -0.0677% [at 18.6 µM, hits give high values] | fluorescence, % of Rose Bengal [12] -0.0599% [at 18.6 µM] | fluorescence, % of fluorescent control [13] -0.0414% [at 18.6 µM] | fluorescence, % of fluorescent control [14] -0.0213% [at 18.6 µM] | Potency [15]
active: Potency [19] 11.4 µM

CC(C)NC[C@@H](O)COc1ccc(CC(N)=O)cc1
inactive: Potency [1] | Potency [2] | Potency [3] | Potency [4] | Potency [5] | Potency [7] | Potency [8] | Potency [9] | Potency [17] | Potency [10] | Potency [11] | Potency [12] | Potency [13] | Potency [14]

CCn1c2ccccc2c2cc([N+](=O)[O-])ccc21
active: Potency [4] 30.6 µM
inactive: Potency [1] | Potency [2] | Potency [3] | Potency [6] | Potency [7] | Potency [8] | Potency [9] | Potency [17] | Potency [10] | Potency [12] | Potency [13] | Potency [14]

CCCCCCCCCCCCOC(=O)c1ccc(O)cc1
inactive: Potency [1] | Potency [2] | Potency [3] | Potency [5] | Potency [6] | Potency [7] | Potency [8] | Potency [9] | Potency [17] | Potency [10] | Potency [11] | Potency [12] | Potency [13] | Potency [18]

O=C1OC2(c3ccc(O)cc3Oc3cc(O)ccc32)c2ccc(N=C=S)cc21
active: Potency [6] 39.8 µM | Potency [10] 39.8 µM [fluorescent]
inactive: Potency [1] | Potency [2] | Potency [3] | Potency [4] | Potency [5] | Potency [7] | Potency [8] | Potency [17] | Potency [13] | Potency [14] | Potency [15] | Potency [16]

C=CC(=O)OCCOC(=O)C=C
inactive: Potency [2] | Potency [4] | Potency [7] | Potency [8] | Potency [9] | Potency [17] | Potency [10] | Potency [11] | Potency [12] | Potency [13] | Potency [18] | Potency [14] | Potency [15]
active: Potency [1] 21.7 µM | Potency [3] 61.1 µM

CC(C(=O)O)c1ccc2c(c1)[nH]c1ccc(Cl)cc12 (configuration not stated)
inactive: Potency [1] | Potency [2] | Potency [3] | Potency [4] | Potency [5] | Potency [6] | Potency [7] | Potency [8] | Potency [17] | Potency [10] | Potency [11] | Potency [12] | Potency [18] | Potency [15] | Potency [16]
